Test results: PubChem BioAssay (NCATS)
Results filed as inconclusive are left out. Unmarked numbers belong to inactive results. Calls come from the whole dose curve; as a rule, active = well fitted activation curve with a large enough effect; inconclusive = small, poorly fitted or top-dose-only effect; inactive = flat fitted curve, though single readings scatter. *1 amine or outer side, *2 acyl side, *3 side chain or, on linkers, in order; H or OH if unused. Where a SMILES comes first, the peptide text is derived from it. Bridges are numbered along the chain shown (N, C = ends). [ ]: non-standard residue; d: D form. The star is where a group is joined. pTerphenylCO(4''-OnC5H11) = CCCCCOc1ccc(-c2ccc(-c3ccc(C(=O)*)cc3)cc2)cc1; Orn(4R-OH,5R-OH) = O=C([C@H](C[C@@H](O)[C@@H](O)N[*:3])N[*:1])[*:2]; hTyr(3S-OH,4S-OH) = N[C@H](C(=O)O)[C@H](O)[C@@H](O)c1ccc(O)cc1; Pro(3S-OH,4S-Me) = C[C@H]1CN[C@H](C(=O)O)[C@H]1O; Hyp = O=C(O)[C@@H]1C[C@@H](O)CN1

Test: Primary redox qHTS assay for identification of artifact compounds. (AID 1845223);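 note: 0% = DMSO and 100% = reference compound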
Details: Amplex Red/HRP redox cycling with DTT, fluorescence; series mostly up to 53.8 µM; redox activity (% of DA3003): at the top concentration
Method in brief: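 Redox-cycling detection via DTT (250 uM final) oxidation coupled to Amplex Red (25 uM)/HRP (250 mU/mL) in HBSS. 15 min preincubation plus 30 min after DTT, room temperature. Ex/Em 525/598 nm; 4-parameter Hill fit against DMSO and 10 uM DA3003.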

Row | Compound | redox activity (% of DA3003)
1 | C=C1CCC[C@]2(C)CC/C(=C(/CO)C(=O)OC)C[C@@H]12 | -1.68%
2 | CC(C)C[C@@H]1NC(=O)[C@@H]2C[C@@]34C[C@@H]5[C@@]6(C)CCCC(C)(C)C6CC[C@@]5(C)N(c5ccccc53)[C@H]4N2C1=O (stereo partly specified) | -7.08% [at 25.6 µM]
3 | CC[C@H]1OC(=O)[C@H](C)[C@@H](O[C@H]2C[C@@](C)(OC)[C@@H](O)[C@H](C)O2)[C@H](C)[C@@H](O[C@H]2O[C@H](C)C[C@H](N(C)C)[C@H]2O)[C@](C)(O)C[C@@H](C)C(=O)[C@H](C)[C@@H](O)[C@]1(C)O | 9.24% [at 25.6 µM]
4 | COc1ccc2[nH]c(=O)c3c(c2c1)OC(C)(C)C=C3 | -10.1%
5 | CC(C)(C)Oc1ccc(OCC2Cc3ccccc3CN2C(=O)c2cccc3ccccc23)cc1 (stereo unspecified) | -3.71%
6 | O=c1cc(NCCCN[C@@H]2CCOc3c(Br)cc(Br)cc32)[nH]c2ccsc12 | 10.1%
7 | Cc1cc(-c2cnc(N)c3c(-c4ccc5scnc5c4)csc23)n(C)n1 | -1.46%
8 | CCC/C=C/c1cc2c(C=O)c(O)c(CC=C(C)C)cc2o1 | 16.1%
9 | COc1cc(/C=C/C(=O)NCCn2c(C(F)(F)F)cc3ccccc32)cc(OC)c1OC | 7.1%
10 | CCCCCOc1ccc(-c2ccc(-c3ccc(C(=O)N[C@H]4C[C@@H](O)[C@@H](O)NC(=O)[C@@H]5[C@@H](O)[C@@H](C)CN5C(=O)[C@H]([C@@H](C)O)NC(=O)[C@H]([C@H](O)[C@@H](O)c5ccc(O)cc5)NC(=O)[C@@H]5C[C@@H](O)CN5C(=O)[C@H]([C@@H](C)O)NC4=O)cc3)cc2)cc1 ({pTerphenylCO(4''-OnC5H11)}-[Orn(4R-OH,5R-OH)]T[Hyp][hTyr(3S-OH,4S-OH)]T[Pro(3S-OH,4S-Me)]; lactam 1-C) | 5.04% [at 25.6 µM]
11 | C=CC(C)(O)CC[C@@H]1[C@@]2(C)CCCC(C)(C)C2CC[C@@]1(C)O (stereo partly specified) | 5.55%
